Giardia killer = Giardia lamblia killing | Giardia lamblia trophozoite viability | 340,000 compounds, 0.15% hits | activity change, % at 7.66 µM, hits read low | AID 540267; in the data active = activity change below about -80%; inconclusive = between about -30% and that limit;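 note: parasites exposed to compound for two days anaerobically before the ATP read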
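Anaerobic 48 hrs incubation at 37 deg C of 100 trophozoites/well with test compounds; ATPLite 1-Step luminescence, 15-30 min RT, reports cellular ATP as viability.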
DT40 TDP1 CPT = DT40-hTDP1 cell growth loss with CPT | chicken DT40 Tdp1-/-;hTDP1 cells + 20 nM CPT, ATP luminescence, 48 h | Potency, µM (highest dose often 46.2 µM), for inactives: top-dose activity change, negative = growth inhibition, hits mostly inhibitors | 420,000 compounds, 12% hits | AID 686979; note: potency is the fitted concentration of half-maximal effect; nearly all actives have a fitted effect of over 55% in size
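Cell growth measured by CellTiter-Glo luminescence after a minimum 48 h, 37 C compound exposure with 20 nM CPT in Tdp1-knockout DT40 cells stably expressing hTDP1, seeded 400/well; qHTS titration format.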
DT40 TDP1 no CPT = qHTS for Inhibitors of human tyrosyl-DNA phosphodiesterase 1 (TDP1): qHTS in cells in absence of CPT | DT40 Tdp1-/- hTDP1 cells, no CPT, ATP luminescence, 48 h | Potency, µM (highest dose often 46.2 µM), for inactives: at the highest dose activity change, negative = growth inhibition, hits mostly inhibitors | 420,000 compounds, 15% hits; note: potency is the fitted concentration of half-maximal effect; nearly all actives have a fitted effect of over 55% in size
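Luminescent ATP content (CellTiter-Glo) served as the growth readout. Knockout chicken DT40 cells expressing human TDP1 were exposed to compounds without camptothecin for a minimum 48 hr at 37 °C.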
TDP1 inh = blocks human tyrosyl-DNA phosphodiesterase 1. Q9NUW8. 350,000 compounds, 0.28% hits. AID 485290. recombinant TDP1, AlphaScreen DNA substrate cleavage. Potency, µM (highest dose often 130 µM), for the others: at the highest dose activity change, negative = inhibition, usual class: inhibitors; note: potency is the fitted concentration of half-maximal effect; nearly all actives have a fitted effect of over 40% in size
Target sequence (Q9NUW8 whole entry, looked up): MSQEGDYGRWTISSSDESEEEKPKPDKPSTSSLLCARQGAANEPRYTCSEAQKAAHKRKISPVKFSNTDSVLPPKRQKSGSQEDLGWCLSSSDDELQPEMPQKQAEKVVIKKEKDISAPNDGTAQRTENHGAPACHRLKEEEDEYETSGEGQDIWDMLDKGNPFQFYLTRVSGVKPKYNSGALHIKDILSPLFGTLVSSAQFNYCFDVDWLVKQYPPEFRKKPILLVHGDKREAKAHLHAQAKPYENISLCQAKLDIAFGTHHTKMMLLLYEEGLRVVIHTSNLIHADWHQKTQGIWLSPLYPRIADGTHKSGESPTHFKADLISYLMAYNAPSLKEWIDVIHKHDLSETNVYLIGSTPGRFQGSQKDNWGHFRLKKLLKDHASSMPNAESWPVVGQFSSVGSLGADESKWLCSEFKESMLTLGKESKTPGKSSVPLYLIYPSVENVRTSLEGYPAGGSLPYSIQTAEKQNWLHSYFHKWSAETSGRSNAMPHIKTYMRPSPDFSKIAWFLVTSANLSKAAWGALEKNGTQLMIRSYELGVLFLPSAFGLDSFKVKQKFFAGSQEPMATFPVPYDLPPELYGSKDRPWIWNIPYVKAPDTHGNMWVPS
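Compounds were preincubated with Tdp1 (1 nM final) for 15 min at room temperature before substrate (15 nM final) started a 5 min reaction; beads (10 ug/ml final) were then added for 10 min before AlphaScreen detection.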
IL1B secr inh = blocks inflammasome-driven IL-1 beta release; THP-1 LPS/ATP IL-1B secretion, AlphaLISA, 16 h; stronger effect = lower value; 360,000 compounds, 4.7% hits; activity change, % at 57.5 µM; in the data active = activity change below about -50%; inconclusive = mostly about -30% to -49%
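Secreted IL-1B measured by AlphaLISA bead assay after 16 h compound exposure of THP-1 cells; compounds (final up to 57.5 uM) added 1 h before LPS (250 ng/mL) and ATP (1.25 mM) stimulation; lower signal means less secretion.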
ELG1 DNA repair = inhibitors of ELG1-dependent DNA repair in HEK293T cells; Potency, µM (highest dose often 46.1 µM), for inactives: at the highest dose activity change, negative = inhibition, actives largely listed as inhibitors; HEK293T ELG1-luciferase reporter, luminescence, 16 h; DNA damage induced by 5-fluorouridine; 330,000 compounds, 2.3% hits; note: potency is the fitted concentration of half-maximal effect; nearly all actives have a fitted effect of over 55% in size
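In this reporter screen, reduction of luminescence relative to DMSO vehicle indicated activity. Compounds and 5-fluorouridine were added together to 2,000 cells per well, incubated for 16 hr at 37 °C, then developed with ONE-Glo.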
The depositor's hits bear a star; ? = inconclusive; · = not tested or not shown; [ ] = remark or other dose. Shown are actives, neighbours in structure and some others; about 19% of the full set was active somewhere. Unless noted, calls come from the whole dose curve; as a rule, active = well fitted curve in the direction sought with a large enough effect; inconclusive = small, poorly fitted or top-dose-only effect, or another doubt; inactive = no such curve, though single readings can be large; an effect the other way counts as inactive or inconclusive. % is set by controls: 0 for no effect and ±100 for the full control effect.

SMILES | Giardia killer | DT40 TDP1 CPT | DT40 TDP1 no CPT | TDP1 inh | IL1B secr inh | ELG1 DNA repair
COC(=O)C1=C(c2ccccc2OCc2ccccc2)C[C@@H]2CC[C@H]1N2C(=O)NCc1cccc(C(F)(F)F)c1 | 4 | ? | 16µM* | 0% | -9 | ?
CCOc1ccc(CCNC(=O)c2cc3c(-c4ccc(OC)c(OC)c4)nn(C)c3s2)cc1OCC | · | 4.1µM* | 3.7µM* | 2% | · | ·
O=c1c(C=NCc2cccs2)c(O)n(C2CCCCC2)c(=O)n1C1CCCCC1 | -1 | -26% | ? | 0% | -6 | -13%
CCCn1cc(S(=O)(=O)c2ccc(OC)cc2)c(=O)c2cc(F)c(N3CCCCCC3)cc21 | · | ? | 23µM* | -1% | · | ·
O=C(Oc1ccccc1)N1CCC2(CC1)CN(C(c1ccccc1)c1ccccc1)C2 | · | -12% | ? | · | · | ·
Clc1ccccc1Cl | · | -10% | -6% | 8% | · | ·
FC(F)(F)c1ccc(Cl)cc1 | · | · | · | 5% | · | ·
O=C(Nc1ccc(Br)cc1C(=O)c1ccccc1Cl)c1ccccc1F | · | 8% | -14% | 2%[12.3 µM] | · | ·
COC(=O)[C@H](Cc1ccccc1)N(Cc1ccccc1)S(=O)(=O)N(Cc1ccccc1)[C@@H](Cc1ccccc1)C(=O)OC | -8 | 23µM* | 12µM* | 1% | 30 | ?
COc1cc(/C=C2/C(=O)NC(=O)N(c3ccc(C)cc3)C2=O)cc(OC)c1OC | 13 | 11% | 0% | -1% | · | ?
COc1ccc(-c2noc(=O)n2Cc2cc(C)ccc2C)cc1 | 13 | ? | 23µM* | 3% | 30 | ?
O=C1c2ccccc2-c2c1nc1c([n+]2[O-])CCCC1 | -6 | 12µM* | ? | 2% | 8 | ?
Cc1ccc(Sc2ccc(N3CCCC(C(=O)Nc4ccc(Cl)cc4)C3)nn2)cc1 (stereo not given) | · | ? | ? | 4% | · | ·
C=CCN1C[C@H](C)N([C@@H](c2ccccc2)c2ccc(C(=O)N(CC)CC)cc2)C[C@H]1C | · | 4% | -13% | 8% | · | ·
CC[C@@H]1CN2CCc3cc(OC)c(OC)cc3[C@H]2C[C@@H]1C[C@@H]1NCCc2cc(O)c(OC)cc21 | · | · | · | 14%[21 µM] | · | ·
Cc1ccccc1-n1c(C)nc2ccsc2c1=O | -6 | -2% | -7% | · | -2 | ·
O=C(NC(=S)N1CC1)c1ccccc1 | · | -4% | ? | · | 16 | ·
c1cncc([C@H]2CCCCN2)c1 | · | 2% | -14% | 14%[56.1 µM] | · | ·
C[C@H]1O[C@@H](O[C@H]2[C@@H](O)C[C@H](O[C@H]3[C@@H](O)C[C@H](O[C@H]4CC[C@@]5(C)[C@H](CC[C@@H]6[C@@H]5CC[C@]5(C)[C@@H](C7=CC(=O)OC7)CC[C@]65O)C4)O[C@@H]3C)O[C@@H]2C)C[C@H](O)[C@@H]1O | 42 | 0.3µM* | 0.3µM* | 5% | -76* | 0.15µM*
COC(=O)C1=C(c2ccccc2OCc2ccccc2)C[C@@H]2CC[C@H]1N2C(=O)NCCN1CCOCC1 | -21 | -23% | -25% | -2% | -7 | 27%
CCCCCN1C(=O)c2cc(OC)ccc2[C@@]2(C(=O)OCC)Cc3cc(Cl)ccc3[C@@H]12 | · | 3.3µM* | 2.9µM* | · | · | ·
O=[N+]([O-])c1ccc(N2CCCC2)cc1N/N=C1\CN2CCC1CC2 | -9 | ? | 21µM* | 5% | -16 | ?
CCCNc1nc(-c2cc(C(=O)Nc3ccccc3)on2)cc(C(C)C)n1 | ? | ? | ? | · | -101* | ·
Oc1ccc([C@H]2CNCc3c2ccc(O)c3O)cc1O | · | ? | -80% | · | · | ·
C=CC[C@@H](CC(=O)N[C@H](CO)Cc1ccccc1)C(=O)NCCOC(=O)[C@@H](CC=C)Cc1ccc(F)cc1 | 19 | 29µM* | ? | 0% | 21 | ?
SMILES | Giardia killer | DT40 TDP1 CPT | DT40 TDP1 no CPT | TDP1 inh | IL1B secr inh | ELG1 DNA repair
C[C@]12CC[C@H]3[C@@H](CC[C@]4(O)C[C@@H](O)CC[C@]34C=O)[C@@]1(O)CC[C@@H]2C1=CC(=O)OC1 | ? | 7.3µM* | 5.2µM* | · | -67* | ?
COC(=O)C[C@]1(C(=O)OC)CN(C#N)N(c2ccc(Cl)cc2)C12c1ccccc1-c1ccccc12 | 9 | 1µM* | 0.92µM* | · | -105* | 26µM*
COc1c(OP2(=S)OCC(C)(C)CO2)cnn(C2CCCCC2)c1=O | · | 23µM* | 21µM* | · | -13 | ·
CC(=O)OC1(c2ccccc2)CCN(CCc2ccccc2)CC1 | · | ? | 22µM* | · | · | ·
COc1ccccc1-n1c(-c2ccccc2F)nc2ccccc2c1=O | 4 | ? | ? | · | -3 | ·
CC(=O)O[C@@]12CO[C@@H]1C[C@H](OC1OCC(O)C(O)C1O)[C@@]1(C)C(=O)[C@H](O)C3=C(C)[C@@H](OC(=O)[C@H](O)[C@@H](NC(=O)c4ccccc4)c4ccccc4)C[C@@](O)([C@@H](OC(=O)c4ccccc4)C12)C3(C)C (stereo not given in full) | 12 | 1.2µM* | 1µM* | · | 11 | -22%
COc1ccc(CCNC(=O)CCn2c(=O)c3ccccc3n(Cc3ccc(Cl)cc3)c2=O)cc1OC | · | 18µM* | 6.5µM* | -1% | · | ·
O=C(COc1ccccc1)N1CCN(CC(O)COc2ccccc2)CC1 (stereo not given) | -11 | 1% | -16% | 2% | 6 | 1%
O=C(Cn1ncc2c3ccccc3n(Cc3ccccc3F)c2c1=O)N1CCC2(CC1)OCCO2 | -7 | 23µM* | 12µM* | 7% | ? | 5%
N#Cc1cccc(NC(=O)CSc2nc3c(cc2C#N)N2CCC3CC2)c1 | · | ? | 16µM* | 3% | · | ·
